The text below walks through data of PubChem BioAssay (Tox21).

Records with an inconclusive call do not appear. Where a call stands in place of a potency, no number is given. Active and inactive are the calls of the source. The call rests on the fitted dose curve; in most records, active means well fitted activation curve with a large enough effect in the repeat runs; inconclusive means weak or mixed curves, or effect the other way; inactive means no such curve, though single readings can be large or run the other way.
Potency means the concentration at half of the fitted maximal effect.

The nature of the experiment: qHTS assay to identify small molecule agonists of the retinoic acid receptor (RAR) signaling pathway (AID 1159553). Conditions: C3RL4 RARE luciferase reporter, agonist, 6 h; series mostly up to 73.3 µM. Put shortly: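 6 hr compound exposure (DMSO vehicle) of overnight-plated C3RL4 RARE-luc cells at 37 C; luminescence quantified after 30 min RT with luciferase reagent.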
On to `CS(=O)(=O)O`, for which the Potency result was “inactive”. The same measure for `CCOC(C)(C)C`: “inactive”; for `O=Cc1cccc([N+](=O)[O-])c1`: “inactive”. The same measure for `N=C(N)c1ccc(OCCCOc2ccc(C(=N)N)cc2)cc1`: “inactive”; for `NC(=O)COCCN1CCN(C(c2ccccc2)c2ccc(Cl)cc2)CC1` (stereo not given): “inactive”; for `C/C=C(\C)C#N`: “inactive”. The same measure for `CCCCCCOC(=O)CCCCC(=O)OCCCCCC`: “inactive”; for `C[C@@H]1CCN(C(=O)[C@H](CCCN=C(N)N)NS(=O)(=O)c2cccc3c2NC[C@H](C)C3)[C@@H](C(=O)O)C1`: “inactive”.

As to `CCc1nccnc1CC`, the Potency result is “inactive”.

Consider `COC(C)(C)CCCC(C)CC=O` (stereo not given), for which the Potency entry is “inactive”. As to `CCCc1cc(C(N)=S)ccn1`, the Potency result is “inactive”. The same measure for `O=C(O)CCCl`: “inactive”; for `O=C(O)c1ccccc1OP(=O)(O)O`: “inactive”. The value for `Cn1cc(S(C)=O)c(=O)c2ccc(F)cc21` (stereo not given) was “inactive”. The value for `O=c1[nH]c(=O)n([C@H]2C[C@H](O)[C@@H](CO)O2)cc1I` was “inactive”; that for `CC(=O)Nc1ccc(S(N)(=O)=O)cc1` was “inactive”. As for `C=C(C)C(=O)OCCCCCCCC(C)C`, the Potency result is “inactive”. The value for `CC(C)(CC(=O)O)C(=O)O` was “inactive”; that for `CO[C@]12C[C@@H](COC(=O)c3cncc(Br)c3)CN(C)[C@@H]1Cc1cn(C)c3cccc2c13` was “inactive”. The value for `CC(=O)CC(C)C` was “inactive”. Consider `O=[N+]([O-])c1ccc(F)cc1F`, for which the Potency entry was “inactive”.

With `Nc1c[n+](N2CCOCC2)no1`, the Potency entry was “inactive”. The value for `CC/C=C\CCOC(C)=O` was “inactive”; that for `COC(=O)NN` was “inactive”. The value for `C1CN(CCOCCN2CCOCC2)CCO1` was “inactive”; that for `C[C@H]1C[C@@H](O)CC(C)(C)C1` was “inactive”; that for `C=CCCCCCCCCC=O` was “inactive”. The same measure for `CCCCCCCCCCCCN(CCCCCCCCCCCC)CCCCCCCCCCCC`: “inactive”; for `ClC(Cl)(Br)Br`: “inactive”; for `N=C(N)c1ccc2cc(OC(=O)c3ccc(N=C(N)N)cc3)ccc2c1`: “inactive”.

As to `CCCCCCCCCCCCCCCCC`, the Potency entry was “inactive”. The value for `CCOC(=O)c1c(C)n(C)c2ccc(O)cc12` was “inactive”. As for `Cc1cc2c(cc1S(N)(=O)=O)S(=O)(=O)CCC2`, the Potency entry is “inactive”. With `CCCCCCCCCCCC`, the Potency result was “inactive”. The value for `CC(C)NC(=O)NC(C)C` was 969 nM (active).
